Results published in PubChem BioAssay AID1445 (SRMLSC, 2008).
Hit rate of the full screen: of about 220,000 compounds, about 910 (0.41%) were called active. Shown is part of a subset that was picked to be rich in actives. Potency and affinity values are given separately. A number with no mark means an inactive call.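 The calls were made as follows: active = primary inhibition above the hit cutoff, then over 50% inhibition at one or more dose response concentrations (cut at about 23% in these data, passing the limit was not always enough); inconclusive = conflicting primary data, or primary hits not chosen for dose response; inactive = low primary inhibition, or under 50% at every dose.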

Biological target: Aminopeptidase N (Plasmodium falciparum (isolate 3D7)) (UniProt O96935)
Sequence (O96935 whole entry, looked up): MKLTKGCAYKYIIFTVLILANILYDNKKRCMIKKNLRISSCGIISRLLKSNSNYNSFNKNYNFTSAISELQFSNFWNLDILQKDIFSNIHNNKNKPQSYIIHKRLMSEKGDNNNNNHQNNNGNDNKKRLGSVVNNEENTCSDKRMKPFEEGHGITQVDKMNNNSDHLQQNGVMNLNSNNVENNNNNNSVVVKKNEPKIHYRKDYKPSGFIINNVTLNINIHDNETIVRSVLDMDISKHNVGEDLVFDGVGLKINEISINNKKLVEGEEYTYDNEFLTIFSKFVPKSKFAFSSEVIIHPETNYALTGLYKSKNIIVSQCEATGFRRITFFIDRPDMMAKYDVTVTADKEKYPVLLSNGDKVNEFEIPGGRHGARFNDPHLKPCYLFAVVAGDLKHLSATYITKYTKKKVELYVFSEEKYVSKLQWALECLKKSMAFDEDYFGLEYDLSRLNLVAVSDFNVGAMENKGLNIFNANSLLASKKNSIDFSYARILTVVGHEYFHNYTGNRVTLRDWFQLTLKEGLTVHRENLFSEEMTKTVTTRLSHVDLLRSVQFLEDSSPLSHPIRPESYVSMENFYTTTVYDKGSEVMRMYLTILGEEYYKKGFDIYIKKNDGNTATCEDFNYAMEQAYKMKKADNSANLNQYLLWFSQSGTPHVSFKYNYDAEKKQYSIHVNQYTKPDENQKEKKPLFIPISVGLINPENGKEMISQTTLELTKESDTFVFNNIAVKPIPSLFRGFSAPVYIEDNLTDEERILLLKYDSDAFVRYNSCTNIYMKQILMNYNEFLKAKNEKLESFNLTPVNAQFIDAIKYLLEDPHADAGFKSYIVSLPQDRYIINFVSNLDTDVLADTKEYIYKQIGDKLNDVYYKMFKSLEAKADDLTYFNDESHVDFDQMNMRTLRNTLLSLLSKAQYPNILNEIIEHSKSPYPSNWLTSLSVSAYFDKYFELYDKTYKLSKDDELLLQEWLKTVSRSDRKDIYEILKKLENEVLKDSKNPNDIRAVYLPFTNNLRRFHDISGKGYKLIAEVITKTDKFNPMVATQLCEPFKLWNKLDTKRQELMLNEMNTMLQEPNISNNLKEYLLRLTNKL
Experiment: P. falciparum M1AAP inhibitors, biochemical, fluorogenic H-Leu-NHMec substrate, 1536-well (AID 1445);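 also: plate controls were DMSO full reaction for no effect and no enzyme background for full effect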
Conditions: recombinant M1AAP, H-Leu-NHMec fluorogenic kinetic assay; at 30 µM, hits give high values unless noted

SMILES	inhibition
CCc1ccc2[nH]c(=O)c(CN(Cc3ccccc3)Cc3nnnn3Cc3ccco3)cc2c1	13.2%
N#Cc1cc2c(nc1Cl)CCCC2	3.36%
CCc1nn(C(C)C(=O)N2CCc3ccccc3C2)c(=O)c2cc3occc3n12 (stereo not given)	2.28%
CC(C)(C)c1cc(C(=O)N/N=C/c2ccccc2O)n(-c2ccccc2)n1	11.1%
CC(C)Sc1nc2c(c(=O)n1C)SC(C)C2 (stereo not given)	11.9%
C=C(C)c1cccc(C(C)(C)NC(=O)Nc2ccc(Cl)cn2)c1	6.48%
O=C(NCc1ccncc1)C1CCN(S(=O)(=O)Cc2ccccc2)CC1	22.4%
Nc1cc(=O)[nH]c(SCC(=O)Nc2ccccc2-c2ccccc2)n1	2.73%
CC(C)CC(c1nnnn1CC1CCCO1)N1CCN(c2cccc(Cl)c2)CC1 (stereo not given)	31.4% (active)
C/C=C/c1ccc(OCCOc2ccc(C=O)cc2)c(OC)c1	9.05%
CCCn1c(-c2ccc[nH]c2=O)nc2ccccc21	4.86%
CCOC(=O)N1CCC(NC(=O)c2ccc3c(c2)sc2nc(-c4ccccc4)cn23)CC1	31.7%
O=C1/C(=C/Nc2cccc([N+](=O)[O-])c2)CCc2ccccc21	9.22%
Cc1cc(NC(=O)Cn2c(=O)n(Cc3ccccc3)c(=O)c3ccccc32)no1	23.7% (active)
COC(=O)c1c(C)oc2ccc(NS(=O)(=O)c3cccs3)cc12	6.82%
Cc1cc(=O)oc2cc3c(cc12)OCCO3	9.01%
Cc1cc(=O)oc2c(N)c(O)ccc12	8.69%
CC(=O)N1CCN(C(=O)COc2ccc(Br)cc2)CC1	1.6%
COc1ccc(/C=N/NC(=O)CC(=O)N/N=C/c2ccc(OC)cc2)cc1	5.03%
CCOC(=O)c1coc(CNC(=O)c2c(C)oc3c2CCCC3)c1	4.14%
Cc1ccc(NC(=O)CN(C)CC(=O)Nc2ccccc2Oc2ccccc2)cc1	-4.16%
O=C(COc1cc(F)ccc1[N+](=O)[O-])Nc1ccc(N2CCOCC2)cc1	1.97%

SMILES	inhibition
Cc1ccc(NC(=O)N2CCC(C(=O)NCc3ccc(F)cc3)CC2)cc1	10.1%
O=c1[nH]c(CN2CCN(c3ccccc3Cl)CC2)nc2ccsc12	6.37%
COc1cc(NC(=S)NC(=O)C(C)C)ccc1NC(=O)c1cc2ccccc2o1	10.7%
CCCS(=O)(=O)N1CCCC(C(=O)NCc2ccc3c(c2)OCO3)C1 (stereo not given)	4.51%
O=C(NN1C(=O)c2ccccc2NC1c1ccco1)c1ccc(Br)cc1 (stereo not given)	5.55%
CC1(C)COC(c2coc3ccccc3c2=O)OC1	2.08%
Cc1cc(NC(=O)CSCC(=O)N(c2ccc(F)cc2)C(C(=O)NC2CCCCC2)c2ccc(O)c(O)c2)no1 (stereo not given)	8.19%
COc1ccc(-n2c(C)cc(/C=C(\C#N)C(=O)NCc3ccco3)c2C)cc1	9.23%
CCOC(=O)NN1C(=O)c2ccccc2NC1(C)C	13.7%
O=C(NCc1ccccn1)C(=O)NCc1ccccn1	5.31%
Nc1nonc1C(=O)N/N=C/c1ccc(-c2cccc([N+](=O)[O-])c2)o1	7.55%
O=C(O)c1ccccc1C(=O)c1ccc(Sc2ccc(Cl)cc2)c([N+](=O)[O-])c1	17.6%
CCc1cc2c(-c3ccccc3)cc(=O)oc2c(CN2CCOCC2)c1O	9.72%
CC1(C)NC(=O)N(CC(O)COc2cccc(F)c2)C1=O (stereo not given)	7.39%
COc1ccc(S(=O)(=O)Nc2cc([N+](=O)[O-])ccc2OC)cc1	14.5%
CCN1C(=O)C2(C(C#N)=C(N)Oc3n[nH]c(-c4ccccc4)c32)c2ccccc21 (stereo not given)	-4.58%
Cc1nc(NCc2ccccc2)sc1C(=O)Nc1ccccc1	-1.78%
Cc1ccc([N+](=O)[O-])cc1NC(=O)Nc1ccc(S(N)(=O)=O)cc1	-7.81%
COc1ccccc1C(=O)NN1C(=O)/C(=C/c2cccn2C)SC1=S	15.2%
CCN1C(=O)C2(C(C#N)=C(N)Oc3n[nH]c(-c4ccc(Cl)cc4)c32)c2ccccc21 (stereo not given)	-0.38%
O=C(NNC(=O)C1CCN(S(=O)(=O)c2cccc(C(F)(F)F)c2)CC1)C1CC1	-0.46%
O=C(O)c1c2c(nc3ccc(S(=O)(=O)N4CCC(C(=O)NC5CCCC5)CC4)cc13)CCCCC2	26.5% (active)

SMILES	inhibition
O=C(CCCC(=O)N(CC(=O)NC1CCCCC1)Cc1ccc2c(c1)OCO2)Nc1ccccn1	1.7%
COc1cccc(C(=O)Nc2cc(C(=O)NCCc3ccccc3)ccc2Cl)c1	24.9% (active)
COc1ccc(C(C(=O)NC(C)(C)C)N(Cc2cccs2)C(=O)CCC(=O)Nc2cc(C)on2)cc1 (stereo not given)	-3.34%
Cc1cnc(NC(=O)CSc2nnc(C)n2N)s1	2.39%
CC(C)C[C@H](NC(=O)c1nc[nH]c1C(=O)N[C@@H](CC(C)C)C(=O)OC(C)(C)C)C(=O)OC(C)(C)C	-5.44%
O=c1[nH]c(SCc2ccccc2Cl)nc2c1CCC2	-1.92%
Cc1ccc(CN2C(=O)N/C(=C/c3ccc(-c4ccc(C(=O)O)cc4)o3)C2=O)cc1	6.65%
O=C(NC1CCCCC1)C(c1ccncc1)N(C(=O)Cn1nnc(-c2cccs2)n1)C1CCCC1 (stereo not given)	0.4%
CCOC(=O)Cc1nnc(NC(=O)C(CC)Sc2nnc3c4ccccc4n(C)c3n2)s1 (stereo not given)	23.4% (active)
CCOC(=O)c1c(C)[nH]c(C(=O)Nc2ccc(C)c(Cl)c2)c1C	-6.14%
Cc1cc2cc(C#N)c(NCCNC(=S)NCCCN3CCOCC3)nc2cc1C	11%
CC(=O)N1CCN(C(C)=O)C1c1ccccc1	4.82%
Cc1ccc(S(=O)(=O)N(C)C)cc1NC(=O)c1sccc1Cl	0.57%
CCCCNC(=S)NNC(=O)CCn1cc(C)cn1	4.21%
CSc1nnc(-c2ccccc2N=Cc2c(C)[nH]n(-c3ccccc3)c2=O)c(=O)[nH]1	11.9%
N#Cc1nc(-c2ccc(F)cc2)oc1NCCN1CCOCC1	3.45%
Cc1ccc(C(=O)NC(=S)Nc2ccc(CN3CCCCC3)cc2)c(C)c1	5.24%
CCOc1ccc(/C=C2\SC(=S)N(C)C2=O)cc1OC	9.35%
Cc1ccc(N2CCN(C(=O)c3ccccc3NC(=O)c3ccccc3C(=O)O)CC2)cc1	6.79%
Nc1c(N(CCO)C(=O)C2CCCCC2)c(=O)[nH]c(=O)n1Cc1ccccc1	3.34%
Cc1cc(C)n2nc(C(=O)NNC(=O)c3ccccc3)nc2n1	5.93%
